Results taken from PubChem BioAssay AID1159580 (chemical genetic matrix, 2015).
Out of some 5,500 compounds screened, about 2,000 (36%) were called active. Another 18% or so got no clear call; they are omitted. No stated cut-off is given here; in the data, active means normalized growth mostly below about 0.91 (no sharp cut-off); inconclusive means no clear call, values can overlap the other calls; inactive means mostly above about 0.92. The list shows a part of the results.

Assay: chemical genetic growth profiling, strain panel (AID 1159580);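 further: tested at 20 µM; growth read once vehicle control cultures reached saturation at 30 °C; 1 = growth at the plate median or of vehicle wells; lower values mean less growth of the strain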
Conditions: growth OD

Measured: normalized growth

O=C1C(O)=C(O)C(=O)C(O)=C1O
inactive: S. cerevisiae deletion strains, locus YJR075W, strain HOC1, active compounds read low 0.999 | S. cerevisiae deletion strains, locus YKL009W, strain mrt4, active compounds read low 0.983 | S. cerevisiae deletion strains, locus YKL068W, active compounds read low 0.979 | S. cerevisiae deletion strains, locus YKL085W, strain MDH1 (second series), active compounds read low 0.956 | S. cerevisiae deletion strains, locus YKL085W, strain MDH1, active compounds read low 0.956 | S. cerevisiae deletion strains, locus YKL160W, strain elf1, active compounds read low 1.03 | S. cerevisiae deletion strains, locus YKL190W, strain CNB1, active compounds read low 0.98 | S. cerevisiae deletion strains, locus YKR001C, strain vps1, active compounds read low 0.995 | S. cerevisiae deletion strains, locus YKR026C, strain gcn3, active compounds read low 1.02 | S. cerevisiae deletion strains, locus YKR091W, strain srl3, active compounds read low 0.999 | S. cerevisiae deletion strains, locus YLL001W, strain dnm1, active compounds read low 1.01 | S. cerevisiae deletion strains, locus YLL026W, active compounds read low 1.02 | S. cerevisiae deletion strains, locus YLL041C, strain sdh2, active compounds read low 1.01 | S. cerevisiae deletion strains, locus YLR027C, strain aat2, active compounds read low 1.02 | S. cerevisiae deletion strains, locus YLR039C, strain RIC1, active compounds read low 0.957 | S. cerevisiae deletion strains, locus YLR058C, strain SHM2, active compounds read low 0.98 | S. cerevisiae deletion strains, locus YLR102C, strain apc9, active compounds read low 0.989 | S. cerevisiae deletion strains, locus YLR113W, strain HOG1, active compounds read low 0.969 | S. cerevisiae deletion strains, locus YLR221C, strain rsa3, active compounds read low 1 | S. cerevisiae deletion strains, locus YLR258W, strain gsy2, active compounds read low 1.03 | S. cerevisiae deletion strains, locus YLR262C, strain YPT6 (second series), active compounds read low 0.995 | S. cerevisiae deletion strains, locus YLR262C, strain YPT6, active compounds read low 0.946 | S. cerevisiae deletion strains, locus YLR268W, strain sec22, active compounds read low 0.964 | S. cerevisiae deletion strains, locus YLR320W, strain mms22, active compounds read low 1.01 | S. cerevisiae deletion strains, locus YLR330W, strain CHS5, active compounds read low 1.01 | S. cerevisiae deletion strains, locus YLR342W, strain FKS1 (second series), active compounds read low 1.07 | S. cerevisiae deletion strains, locus YLR342W, strain FKS1, active compounds read low 1.01 | S. cerevisiae deletion strains, locus YLR357W, strain rsc2, active compounds read low 0.989 | S. cerevisiae deletion strains, locus YLR370C, strain arc18, active compounds read low 1.01 | S. cerevisiae deletion strains, locus YLR371W, strain rom2, active compounds read low 1 | S. cerevisiae deletion strains, locus YLR384C, strain iki3, active compounds read low 1.03 | S. cerevisiae deletion strains, locus YLR418C, strain cdc73, active compounds read low 0.944 | S. cerevisiae deletion strains, locus YML016C, strain PPZ1, active compounds read low 0.988 | S. cerevisiae deletion strains, locus YML032C, strain rad52, active compounds read low 1.01 | S. cerevisiae deletion strains, locus YML120C, strain ndi1, active compounds read low 1.01 | S. cerevisiae deletion strains, locus YML124C, strain tub3, active compounds read low 0.997 | S. cerevisiae deletion strains, locus YMR058W, strain fet3, active compounds read low 1.02 | S. cerevisiae deletion strains, locus YMR078C, strain ctf18, active compounds read low 0.995 | S. cerevisiae deletion strains, locus YMR125W, strain sto1, active compounds read low 1.02 | S. cerevisiae deletion strains, locus YMR129W, active compounds read low 1.01 | S. cerevisiae deletion strains, locus YMR205C, strain PFK2, active compounds read low 1 | S. cerevisiae deletion strains, locus YMR223W, strain ubp8, active compounds read low 1.03 | S. cerevisiae deletion strains, locus YMR231W, strain pep5, active compounds read low 1 | S. cerevisiae deletion strains, locus YMR263W, strain SAP30, active compounds read low 0.96 | S. cerevisiae deletion strains, locus YMR307W, strain GAS1, active compounds read low 1.03 | S. cerevisiae deletion strains, locus YNL067W, strain RPL9B, active compounds read low 0.969 | S. cerevisiae deletion strains, locus YNL071W, strain lat1, active compounds read low 1.02 | S. cerevisiae deletion strains, locus YNL128W, strain TEP1, active compounds read low 0.944 | S. cerevisiae deletion strains, locus YNL153C, strain GIM3, active compounds read low 0.956 | S. cerevisiae deletion strains, locus YNL183C, strain NPR1, active compounds read low 0.927 | S. cerevisiae deletion strains, locus YNL209W, strain ssb2, active compounds read low 1 | S. cerevisiae deletion strains, locus YNL233W, strain BNI4, active compounds read low 0.982 | S. cerevisiae deletion strains, locus YNL248C, strain rpa49, active compounds read low 1.05 | S. cerevisiae deletion strains, locus YNL250W, strain rad50, active compounds read low 0.966 | S. cerevisiae deletion strains, locus YNL271C, strain bni1, active compounds read low 0.998 | S. cerevisiae deletion strains, locus YNL298W, strain CLA4, active compounds read low 0.98 | S. cerevisiae deletion strains, locus YNL307C, strain MCK1, active compounds read low 1.02 | S. cerevisiae deletion strains, locus YNL322C, strain KRE1 (second series), active compounds read low 1.02 | S. cerevisiae deletion strains, locus YNL322C, strain KRE1, active compounds read low 0.98 | S. cerevisiae deletion strains, locus YNR049C, strain mso1, active compounds read low 1.01 | S. cerevisiae deletion strains, locus YNR052C, strain pop2, active compounds read low 1.02 | S. cerevisiae deletion strains, locus YOL006C, strain TOP1, active compounds read low 0.968 | S. cerevisiae deletion strains, locus YOL012C, strain htz1 0.781 | S. cerevisiae deletion strains, locus YOL147C, strain pex11, active compounds read low 0.993 | S. cerevisiae deletion strains, locus YOR001W, strain rrp6, active compounds read low 0.999 | S. cerevisiae deletion strains, locus YOR061W, strain CKA2, active compounds read low 0.961 | S. cerevisiae deletion strains, locus YOR069W, strain VPS5, active compounds read low 1 | S. cerevisiae deletion strains, locus YOR070C, strain gyp1, active compounds read low 1.01 | S. cerevisiae deletion strains, locus YOR080W, strain dia2, active compounds read low 1.02 | S. cerevisiae deletion strains, locus YOR083W, strain WHI5, active compounds read low 0.984 | S. cerevisiae deletion strains, locus YOR106W, strain vam3, active compounds read low 1.02 | S. cerevisiae deletion strains, locus YOR136W, strain idh2, active compounds read low 0.999 | S. cerevisiae deletion strains, locus YOR144C, strain elg1, active compounds read low 0.989 | S. cerevisiae deletion strains, locus YOR184W, strain ser1, active compounds read low 1.08 | S. cerevisiae deletion strains, locus YOR231W, strain MKK1, active compounds read low 0.987 | S. cerevisiae deletion strains, locus YOR265W, strain rbl2, active compounds read low 1.01 | S. cerevisiae deletion strains, locus YOR270C, strain vph1, active compounds read low 1.05 | S. cerevisiae deletion strains, locus YOR290C, strain snf2, active compounds read low 1.02 | S. cerevisiae deletion strains, locus YOR316C, strain cot1, active compounds read low 0.988 | S. cerevisiae deletion strains, locus YPL051W, strain arl3, active compounds read low 1.01 | S. cerevisiae deletion strains, locus YPL055C, strain LGE1, active compounds read low 0.898 | S. cerevisiae deletion strains, locus YPL078C, strain atp4, active compounds read low 1.03 | S. cerevisiae deletion strains, locus YPL106C, strain sse1, active compounds read low 1.03 | S. cerevisiae deletion strains, locus YPL240C, strain hsp82, active compounds read low 1.01 | S. cerevisiae deletion strains, locus YPL241C, strain CIN2, active compounds read low 0.991 | S. cerevisiae deletion strains, locus YPL256C, strain CLN2, active compounds read low 0.964 | S. cerevisiae deletion strains, locus YPR119W, strain clb2, active compounds read low 0.996 | S. cerevisiae deletion strains, locus YPR141C, strain kar3, active compounds read low 0.952 | S. cerevisiae deletion strains, locus YPR163C, strain tif3, active compounds read low 0.998 | S. cerevisiae deletion strains, locus YPR167C, strain met16, active compounds read low 0.99 | S. cerevisiae deletion strains, strain wtn01, active compounds read low 0.994 | S. cerevisiae strains, strain wild type, active compounds read low 0.989
